Compound activity: PubChem, National Center for Advancing Translational Sciences (NCATS)
BAZ2B inh: inhibitors of human BAZ2B bromodomain; Q9UIF8; AlphaScreen BAZ2B-H3K14Ac peptide displacement; Potency, µM (series often up to 114 µM), for the others: at the highest dose activity change, negative = inhibition, hits mostly inhibitors; 360,000 compounds, 4.4% hits; note: % is set by controls: 0 for no effect and ±100 for the full control effect; nearly all actives have a fitted effect of over 60% in size
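AlphaScreen displacement of biotin-H3(5-23)K14Ac peptide (50 nM final) from BAZ2B (50 nM final) in PBS pH 7.4, 0.01% Tween-20; complex preformed 30 min RT, then compounds (top 110 uM) 30 min RT, beads 20 min dark.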
TDP1 block: inhibitors of human tyrosyl-DNA phosphodiesterase TDP1; Q9NUW8; recombinant TDP1, AlphaScreen DNA substrate cleavage; Potency, µM (top dose mostly 130 µM), inactives show at the highest dose activity change, negative = inhibition, hits mostly inhibitors; 350,000 compounds, 0.28% hits; AID 485290; note: % is set by controls: 0 for no effect and ±100 for the full control effect; nearly all actives have a fitted effect of over 40% in size
Target sequence (Q9NUW8 whole entry, looked up): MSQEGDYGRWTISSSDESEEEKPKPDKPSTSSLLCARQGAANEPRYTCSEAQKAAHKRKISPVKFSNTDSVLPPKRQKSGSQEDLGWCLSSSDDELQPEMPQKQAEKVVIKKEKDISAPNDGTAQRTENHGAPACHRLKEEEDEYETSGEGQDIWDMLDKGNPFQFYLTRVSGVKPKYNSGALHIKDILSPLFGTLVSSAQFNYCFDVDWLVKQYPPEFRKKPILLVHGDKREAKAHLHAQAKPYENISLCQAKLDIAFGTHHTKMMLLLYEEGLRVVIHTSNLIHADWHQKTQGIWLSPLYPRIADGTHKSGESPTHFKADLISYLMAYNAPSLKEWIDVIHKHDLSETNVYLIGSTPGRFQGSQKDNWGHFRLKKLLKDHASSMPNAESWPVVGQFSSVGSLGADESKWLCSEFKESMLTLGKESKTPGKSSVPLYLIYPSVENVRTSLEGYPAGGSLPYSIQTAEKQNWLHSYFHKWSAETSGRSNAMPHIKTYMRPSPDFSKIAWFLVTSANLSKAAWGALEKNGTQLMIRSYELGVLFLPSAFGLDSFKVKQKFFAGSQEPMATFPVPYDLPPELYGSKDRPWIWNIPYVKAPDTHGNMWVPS
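AlphaScreen read-out: signal falls as enzyme removes the 3' tyrosine-FITC from a 5'-biotinylated DNA oligo (15 nM, 5 min, RT). Enzyme was E. coli-made recombinant Tdp1 at 1 nM, exposed to compound for 15 min beforehand; beads 10 ug/ml, 10 min.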
HP1b chromo inh: HP1-beta chromodomain-methylated histone interaction inhibition; Potency, µM (titrated, usually from 114 µM), inactives show at the top dose activity change, negative = inhibition, most hits filed as inhibitors; P83916; 390,000 compounds, 0.56% hits; AID 540317; AlphaScreen HP1-beta / biotin-H3K9me3 peptide binding; note: nearly all actives have a fitted effect of over 70% in size
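Compound inhibition of the preformed complex between 50 nM HP1-beta and 50 nM biotinylated H3K9me3 peptide was read by AlphaScreen. Buffer was PBS pH 7.4 with 0.01% Tween-20. Incubations ran 30 min at room temperature, with 10 ug/mL donor/acceptor beads.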
JMJD2A Tudor inh: JMJD2A Tudor domain (human) inhibition | AlphaScreen JMJD2A-Tudor / H3K4me3 peptide binding | Potency, µM (highest dose often 114 µM), without a hit: at the top dose activity change, negative = inhibition, hits mostly inhibitors | 390,000 compounds, 4.4% hits; note: % is set by controls: 0 for no effect and ±100 for the full control effect; nearly all actives have a fitted effect of over 50% in size
G9a block: blocks human histone lysine methyltransferase G9a; Q96KQ7; G9a H3K9 monomethylation, AlphaScreen, 2 h; Potency, µM (top dose mostly 102 µM), for the others: at the highest dose activity, negative = inhibition, most hits filed as inhibitors; 350,000 compounds, 8.8% hits; AID 504332; note: % is set by controls: 0 for no effect and ±100 for the full control effect; nearly all actives have a fitted effect of over 75% in size
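Quantitative HTS format: methyltransferase activity on a biotin-tagged H3K9 peptide is measured by AlphaScreen, using a rabbit anti-monomethyl-H3K9 antibody with streptavidin donor and anti-IgG acceptor beads. Final levels are 20 nM enzyme, 500 nM peptide, 20 uM SAM; 2 h RT.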
Sfp inh: blocks B. subtilis Sfp PPTase activity. Q9F4F7. Biochemical Sfp PPTase activity, qHTS. Potency, µM, for the others: largest response in the series, negative = inhibition, hits mostly inhibitors. 310,000 compounds, 3.5% hits. AID 1490;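 note: the enzyme is Sfp with the accession as filed and its product quenches rhodamine fluorescence; 0% = enzyme reaction without inhibitor and -100% = no enzyme wells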
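After 15 min at room temperature with compound, 15 nM Sfp received 5 uM rhodamine-CoA plus 12.5 uM BHQ-2-ybbR (50 mM Hepes pH 7.6, 10 mM MgCl2). Rate came from the fluorescence difference over 30 min, ex 525/em 598 nm.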
* hit, by the source's call; ? = inconclusive; · = no result shown; ! = not active in a repeat; [ ] = another dose, or the depositor's remark. This is a sample that favours compounds with a hit; in the whole collection about 12% have one here. Calls come from the whole dose curve; as a rule, active = well fitted curve in the direction sought with a large enough effect; inconclusive = small, poorly fitted or top-dose-only effect, or another doubt; inactive = no such curve, though single readings can be large; an effect the other way counts as inactive or inconclusive. Potency is the fitted concentration of half-maximal effect.

SMILES | BAZ2B inh | TDP1 block | HP1b chromo inh | JMJD2A Tudor inh | G9a block | Sfp inh
O=C1OC(/C(=C\Nc2cc(Cl)ccc2O)[N+](=O)[O-])c2ccccc21 (centres undefined) | 45µM* | 7% | ? | ? | 10µM* | 3%
Cc1ccc(C)c(N2CCN(C(=O)C3CCC(CNS(=O)(=O)c4ccc(Br)s4)CC3)CC2)c1 (centres undefined) | -1% | -2%[12.3 µM] | 25% | -14% | 4%[59 µM] | ·
COc1ccccc1OCCC(=O)OCC(=O)c1c(N)n(C)c(=O)n(C)c1=O | ? | -8% | 35% | -22% | 50µM* | 6%
O=C(Cn1c(SCc2ccccc2F)nc2ccncc21)Nc1ccccc1C(F)(F)F | 4% | 3% | 27% | -16% | -9%[59 µM] | ·
Cc1ccc(CNC(=O)Cn2c(=O)n(-c3ccc(C)cc3)c(=O)c3c2c2cc(C)ccc2n3C)cc1 | -22% | 6% | 11% | -6% | -9%[59 µM] | ·
O=C(Nc1c(C(=O)c2ccccc2)oc2ccccc12)c1ccc(F)cc1 | 2% | -1% | 18% | -3% | 10%[59 µM] | ·
O=C(NNc1cc(C(F)(F)F)ccc1Cl)c1ccc(=O)[nH]c1 | 4% | 0% | 2% | -14% | -32% | 56µM*
CC(Oc1ccc(Br)cc1)C(=O)NCC1(N2CCCCC2)CCCCC1 (centres undefined) | -4% | 0% | 22% | -21% | -1%[12.7 µM] | ·
COC(=O)C1CCN(C(=O)Cc2c(OC)ccc3cc(Br)ccc23)CC1 | ? | -11% | 31% | -19% | -32% | 56µM*
COc1cccc(/C=N/NC(=O)c2nnn(-c3nonc3N)c2C(C)C)c1 | -5% | 0% | 19% | -8% | 1%[59 µM] | 9%
Cc1[nH]n(-c2ccccc2)c(=O)c1/C=N/NC(=O)c1cccc([N+](=O)[O-])c1 | -4% | 12% | 36% | -21% | 31%[2.33 µM] | 10%
CC1CCCC(C)N1/N=C/c1ccc([N+](=O)[O-])cc1 (centres undefined) | 40µM* | · | ? | 35µM* | -39%[2.33 µM] | -15%
Cc1noc(C)c1COC(=O)c1ccc2c(c1)S(=O)(=O)c1ccccc1C2=O | ? | 8% | -7% | -29% | 32µM* | 1%
COc1cccc(N2CCN(C(=O)c3cc4cc(Cl)ccc4[nH]3)CC2)c1 | -37% | · | -3% | ? | 71µM* | 7%
COc1ccc(CNc2cccc3[nH]c(C(F)(F)F)nc23)cc1 | ? | · | 18% | ? | -13%[2.33 µM] | -1%
O=C1/C(=C/c2ccncc2)SC(=S)N1Nc1ccccc1 | ? | 8% | ? | ? | 32µM* | ?
Cc1c(Cl)cccc1Nc1ncccc1C(=O)O | -9% | 6% | 7% | 25µM*! | -24%[12.7 µM] | 11%
COc1ccc(NC(=O)C(OC)c2ccccc2)cc1Cl (centres undefined) | 12% | 5% | 35% | 7% | -11%[59 µM] | -8%
Cc1ccc(C2(O)C(=O)c3ccccc3C2=O)c(O)c1C | 2% | 50µM* | 20% | -3% | · | 18%
COCc1nn2c(=O)cc(N3CCNCC3)nc2s1 | · | · | · | -3% | · | ·
O=C(CSc1n[nH]c(-c2ccccc2)n1)N1CCN(c2ccc(F)cc2)CC1 | -11% | 5% | 7%[57 µM] | -22% | -2%[59 µM] | ·
CCOC(=O)c1c(NC(=O)COc2ccc(CC)cc2)sc2c1CCCC2 | 12% | 0% | 43% | 14% | -3%[59 µM] | ·
Cn1c(SCC(=O)c2cc(Cl)c(Cl)s2)nnc1-c1ccco1 | -32% | 0% | -5% | ? | ? | 18µM*
Cc1ccccc1NC(=O)c1sc2nc3c(cc2c1N)CCCC3 | 9% | · | 46% | 5% | -5%[59 µM] | ·
CCN(CC(=O)NC(=O)NCc1ccco1)Cc1ccccc1 | -31% | -7%[0.505 µM] | -15% | -29% | ? | ·
SMILES | BAZ2B inh | TDP1 block | HP1b chromo inh | JMJD2A Tudor inh | G9a block | Sfp inh
Cc1ccc(-c2csc(NC(=O)c3cccc(S(=O)(=O)N4CCN(C)CC4)c3)n2)cc1 | -5% | 1% | 1% | -31% | ? | -6%
Cc1nc(SCc2ccc(O)c([N+](=O)[O-])c2)c([N+](=O)[O-])[nH]1 | ? | 9% | ? | 22µM* | · | 18µM*
COc1ccc(N2CCN(c3nc4ccccc4n3CC(=O)c3ccccc3)CC2)cc1 | ? | 13% | ? | ? | 14µM* | ?
Fc1ccccc1NC(=S)Nn1cnnc1 | -24% | 8% | -21% | 50µM* | 4µM* | 18µM*
COC(=O)C1=C(C(=O)OC)[C@@H]2N(C)c3ccc(OC)cc3[C@@]23C[C@@H](C(=O)OC)N(C(=O)c2cc(C)oc2C)C3=N1 | · | 8%[12.3 µM] | ? | 45µM* | · | 3%
CCN1CCN(CC(=O)Nc2c(OC)cccc2OC)CC1 | 18µM* | · | 45µM* | 5µM* | 40µM* | 79µM*
O=C(CC1C(=O)NCCN1Cc1ccc(-c2ccccc2)cc1)NCCOc1cccnc1 (centres undefined) | -9% | 6% | 11% | -28% | 50µM* | -14%
O=C1c2ccccc2NC(c2cccc(O)c2)N1O (centres undefined) | -16% | · | 49% | 4% | 45µM* | -13%
CCOc1ccc(NC(=O)c2ccc3[nH]c(C)cc(=O)c3c2)cc1 | -2% | 6% | 7% | 7% | ? | ·
Nn1c(SCC(=O)NCC2CCCO2)nnc1-c1ccc(OC(F)F)cc1 (centres undefined) | 9% | 89µM* | 10% | -2% | -28% | ·
Cc1ccc(-c2csc(=Nc3ccc(F)cc3)n2Cc2ccc3c(c2)OCO3)cc1C | 4.5µM* | 1% | ? | 50µM* | 14µM* | ·
O=C(CSc1nc2ccccc2[nH]1)N/N=C/c1ccco1 | 0% | -21% | 37% | -6% | -7%[59 µM] | 1%
CC(=O)c1ccc(Nc2cc(C)nc3ncnn23)cc1 | -4% | · | 25% | ? | -7% | 11%
O=C(O)COc1ccccc1/C=N/Nc1ccc(S(=O)(=O)Nc2ccc(Cl)cc2)cc1[N+](=O)[O-] | 35µM* | 8% | ? | ? | 35µM* | -10%
O=C1CCCC2=C1C(c1ccc(O)c(O)c1)Nc1ccc3ncccc3c12 (centres undefined) | 50µM* | · | ? | 25µM* | 1.1µM* | ?
S=c1[nH]nc(-c2ccc3ccccc3n2)n1-c1ccc2ncccc2c1 | ? | -5% | 16% | -16% | 2µM* | ?
Cc1cc(C)n(-c2ccc(C(=O)Nc3cc(S(=O)(=O)N(C)C)ccc3Cl)cc2)n1 | 5% | 3% | 30% | ? | 79µM* | 15%
